From PubChem BioAssay AID1159580 (chemical genetic matrix, 2015)
Several values for one entry are separate records, joined by “and”; a condition that tells them apart may be missing. Equal values may be shown once. Out of some 5,500 compounds screened, about 2,000 (36%) were called active. Roughly 18% stayed inconclusive and do not appear here. No stated cut-off is given here; in the data, active means normalized growth mostly below about 0.91 (no sharp cut-off); inconclusive means no clear call, values can overlap the other calls; inactive means mostly above about 0.92. The list shows a part of the results.

Test: chemical genetic growth profiling, strain panel (AID 1159580);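 further: tested at 20 µM; growth read once vehicle control cultures reached saturation at 30 °C; 1 = growth at the plate median or of vehicle wells; lower values mean less growth of the strain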
Settings: S. cerevisiae deletion strains, growth OD

Measured: normalized growth

CC(C)(O)[C@@H]1[C@H]2OC(=O)[C@@H]1[C@]1(O)C[C@H]3O[C@]34C(=O)O[C@H]2[C@]14C
inactive: locus YAL013W, strain DEP1, hits give low values 1 | locus YAL021C, strain ccr4, hits give low values 1.01 | locus YAL026C, strain drs2, hits give low values 1.01 | locus YAL030W, strain snc1, hits give low values 1 | locus YBL061C, strain skt5, hits give low values 1 | locus YBR009C, strain hhf1, hits give low values 0.998 | locus YBR021W, strain FUR4, hits give low values 1 | locus YBR023C, strain chs3, hits give low values 1.01 | locus YBR171W, strain sec66, hits give low values 0.99 | locus YBR229C, strain ROT2, hits give low values 1 | locus YBR231C, strain swc5, hits give low values 0.991 | locus YBR279W, strain paf1, hits give low values 1.01 | locus YCL011C, strain gbp2, hits give low values 1.01 | locus YCL016C, strain dcc1, hits give low values 1.01 | locus YCL029C, strain bik1, hits give low values 1.01 | locus YCL061C, strain MRC1, hits give low values 1 | locus YCL069W, strain vba3, hits give low values 1.01 | locus YCR088W, strain abp1, hits give low values 1 | locus YDL005C, strain med2, hits give low values 0.988 | locus YDL035C, strain GPR1, hits give low values 1 | locus YDL040C, strain nat1, hits give low values 1 | locus YDL074C, strain BRE1, hits give low values 1.02 | locus YDL101C, strain DUN1, hits give low values 1.01 | locus YDL134C, strain PPH21, hits give low values 1 | locus YDL185W, strain tfp1, hits give low values 1.01 | locus YDL192W, strain arf1, hits give low values 1.02 | locus YDR001C, strain nth1, hits give low values 1.01 | locus YDR069C, strain doa4, hits give low values 1.01 | locus YDR101C, strain arx1, hits give low values 1 | locus YDR137W, strain rgp1, hits give low values 1 | locus YDR150W, strain NUM1, hits give low values 1 | locus YDR159W, strain sac3, hits give low values 0.993 | locus YDR162C, strain NBP2, hits give low values 1.01 | locus YDR195W, strain ref2 0.988 | locus YDR297W, strain sur2, hits give low values 0.993 | locus YDR318W, strain mcm21, hits give low values 1.01 | locus YDR334W, strain swr1, hits give low values 1.02 | locus YDR335W, strain msn5, hits give low values 1 | locus YDR388W, hits give low values 1.02 | locus YDR392W, strain spt3, hits give low values 0.939 | locus YDR502C, strain sam2, hits give low values 1.03 | locus YEL003W, strain gim4, hits give low values 1 | locus YEL037C, strain rad23, hits give low values 1.02 | locus YEL061C, strain CIN8 (second series), hits give low values 1.01 | locus YEL061C, strain CIN8, hits give low values 1 | locus YER015W, strain faa2, hits give low values 1.01 | locus YER016W, strain bim1, hits give low values 0.997 | locus YER110C, hits give low values 1.02 | locus YER111C, strain swi4, hits give low values 1 | locus YER155C, strain BEM2 (second series), hits give low values 1.01 | locus YER155C, strain BEM2, hits give low values 1 | locus YER167W, strain BCK2, hits give low values 1 | locus YFR010W, strain ubp6, hits give low values 1.01 | locus YGL078C, strain dbp3, hits give low values 1.01 | locus YGL086W, strain mad1, hits give low values 1.02 | locus YGL167C, strain pmr1, hits give low values 1 | locus YGL173C, strain kem1, hits give low values 1 | locus YGL227W, strain vid30, hits give low values 0.993 | locus YGL240W, strain doc1, hits give low values 1 | locus YGL248W, strain PDE1, hits give low values 1.01 | locus YGL253W, strain hxk2, hits give low values 1.01 | locus YGR078C, strain PAC10, hits give low values 1 | locus YGR135W, strain pre9, hits give low values 1 | locus YGR252W, strain gcn5, hits give low values 0.994 | locus YHR013C, strain ard1, hits give low values 0.988 | locus YHR027C, strain rpn1, hits give low values 1.01 | locus YHR030C, strain SLT2, hits give low values 1.01 and 1.03 | locus YHR079C, strain IRE1 (second series), hits give low values 1.01 | locus YHR079C, strain IRE1, hits give low values 1.03 | locus YHR094C, strain hxt1, hits give low values 1.01 | locus YHR129C, strain ARP1, hits give low values 1 | locus YHR142W, strain chs7, hits give low values 1.01 | locus YHR200W, strain rpn10, hits give low values 1.03 | locus YIL066C, strain RNR3, hits give low values 1.01 | locus YIL073C, strain SPO22, hits give low values 1.06 | locus YIL125W, strain kgd1, hits give low values 1.01 | locus YIR030C, strain dcg1, hits give low values 1.02 | locus YJL092W, strain hpr5, hits give low values 1 | locus YJL095W, strain BCK1 (second series), hits give low values 1 | locus YJL095W, strain BCK1, hits give low values 0.997 and 1.04 | locus YJL115W, strain asf1, hits give low values 1.01 | locus YJL129C, strain trk1, hits give low values 1 | locus YJL134W, strain LCB3, hits give low values 1.01 | locus YJL154C, strain vps35, hits give low values 1.01 | locus YJL164C, strain tpk1, hits give low values 0.999 | locus YJL166W, strain qcr8, hits give low values 1 | locus YJL168C, strain set2, hits give low values 1.01 | locus YJL187C, strain SWE1 (second series), hits give low values 1.01 | locus YJL187C, strain SWE1, hits give low values 1.01 | locus YJR043C, strain POL32, hits give low values 1.01 | locus YJR066W, strain TOR1, hits give low values 0.965 | locus YJR075W, strain HOC1, hits give low values 1.01 | locus YKL009W, strain mrt4, hits give low values 1.02 | locus YKL068W, hits give low values 1 | locus YKL085W, strain MDH1 (second series), hits give low values 1 | locus YKL085W, strain MDH1, hits give low values 1 | locus YKL160W, strain elf1, hits give low values 0.998 | locus YKL190W, strain CNB1, hits give low values 1.01 | locus YKR001C, strain vps1, hits give low values 1.05 | locus YKR026C, strain gcn3, hits give low values 1.01 | locus YKR091W, strain srl3, hits give low values 1 | locus YLL001W, strain dnm1, hits give low values 0.996 | locus YLL026W, hits give low values 0.999 | locus YLL041C, strain sdh2, hits give low values 1.01 | locus YLR027C, strain aat2, hits give low values 1.03 | locus YLR039C, strain RIC1, hits give low values 0.995 | locus YLR058C, strain SHM2, hits give low values 1 | locus YLR102C, strain apc9, hits give low values 1.01 | locus YLR113W, strain HOG1, hits give low values 0.982 | locus YLR221C, strain rsa3, hits give low values 0.999 | locus YLR258W, strain gsy2, hits give low values 0.997 | locus YLR262C, strain YPT6 (second series), hits give low values 0.991 | locus YLR262C, strain YPT6, hits give low values 1.02 | locus YLR268W, strain sec22, hits give low values 1.02 | locus YLR320W, strain mms22, hits give low values 1 | locus YLR330W, strain CHS5, hits give low values 1.01 | locus YLR342W, strain FKS1 (second series), hits give low values 1.02 | locus YLR342W, strain FKS1, hits give low values 1.01 | locus YLR357W, strain rsc2, hits give low values 1.02 | locus YLR370C, strain arc18, hits give low values 1 | locus YLR371W, strain rom2, hits give low values 1.02 | locus YLR384C, strain iki3, hits give low values 0.994 | locus YLR418C, strain cdc73, hits give low values 0.997 | locus YML016C, strain PPZ1, hits give low values 1.01 | locus YML032C, strain rad52, hits give low values 1.02 | locus YML120C, strain ndi1, hits give low values 1.01 | locus YML124C, strain tub3, hits give low values 1 | locus YMR058W, strain fet3, hits give low values 1.01 | locus YMR078C, strain ctf18, hits give low values 1.01 | locus YMR125W, strain sto1, hits give low values 1.01 | locus YMR129W, hits give low values 1 | locus YMR205C, strain PFK2, hits give low values 0.988 | locus YMR223W, strain ubp8, hits give low values 1.01 | locus YMR231W, strain pep5, hits give low values 1 | locus YMR263W, strain SAP30, hits give low values 1.01 | locus YMR307W, strain GAS1, hits give low values 1.03 | locus YNL067W, strain RPL9B, hits give low values 1 | locus YNL071W, strain lat1, hits give low values 1.01 | locus YNL128W, strain TEP1, hits give low values 1.03 | locus YNL153C, strain GIM3, hits give low values 1 | locus YNL183C, strain NPR1, hits give low values 0.987 | locus YNL209W, strain ssb2, hits give low values 1.01 | locus YNL233W, strain BNI4, hits give low values 0.996 | locus YNL248C, strain rpa49, hits give low values 0.958 | locus YNL250W, strain rad50, hits give low values 1 | locus YNL271C, strain bni1, hits give low values 1.01 | locus YNL298W, strain CLA4, hits give low values 1.02 | locus YNL307C, strain MCK1, hits give low values 1.03 | locus YNL322C, strain KRE1 (second series), hits give low values 0.998 | locus YNL322C, strain KRE1, hits give low values 1 | locus YNR049C, strain mso1, hits give low values 1.01 | locus YNR052C, strain pop2, hits give low values 1.01 | locus YOL006C, strain TOP1, hits give low values 1.02 | locus YOL012C, strain htz1 1.37 | locus YOL147C, strain pex11, hits give low values 1.01 | locus YOR001W, strain rrp6, hits give low values 1.02 | locus YOR061W, strain CKA2, hits give low values 1.02 | locus YOR069W, strain VPS5, hits give low values 1.01 | locus YOR070C, strain gyp1, hits give low values 1.02 | locus YOR080W, strain dia2, hits give low values 0.992 | locus YOR083W, strain WHI5, hits give low values 0.988 | locus YOR106W, strain vam3, hits give low values 1.01 | locus YOR136W, strain idh2, hits give low values 1.01 | locus YOR144C, strain elg1, hits give low values 1.02 | locus YOR184W, strain ser1, hits give low values 1.02 | locus YOR231W, strain MKK1, hits give low values 1.02 | locus YOR265W, strain rbl2, hits give low values 1.01 | locus YOR270C, strain vph1, hits give low values 1.02 | locus YOR290C, strain snf2, hits give low values 0.982 | locus YOR316C, strain cot1, hits give low values 1.01 | locus YPL051W, strain arl3, hits give low values 1.04 | locus YPL055C, strain LGE1, hits give low values 1.01 | locus YPL078C, strain atp4, hits give low values 1.01 | locus YPL106C, strain sse1, hits give low values 0.987 | locus YPL240C, strain hsp82, hits give low values 0.997 | locus YPL241C, strain CIN2, hits give low values 1.01 | locus YPL256C, strain CLN2, hits give low values 1.02 | locus YPR119W, strain clb2, hits give low values 1.01 | locus YPR141C, strain kar3, hits give low values 1 | locus YPR163C, strain tif3, hits give low values 1.03 | locus YPR167C, strain met16, hits give low values 1.01 | strain wtn01, hits give low values 1.03
